# Results from paper PMC7862700, “An all-to-all approach to the identification of sequence-specific readers for epigenetic DNA modifications on cytosine”.
# How the values were obtained:
# Assay in all cases: DAPPL (digital affinity profiling via proximity ligation, sequencing); 10 mM Tris-HCl pH 7.5, 50 mM NaCl, 1 mM DTT, 4% glycerol, room temperature, 30 min; GST-TFs on glutathione beads, 16-mer random dsDNA library, 0.1% formaldehyde crosslink after washing; high values mean tight binding
# [1] = biological target: T1, FLI1 (Homo sapiens, UniProt Q01543 1-452); conditions: protein: recombinant; tags: N-terminal GST; dsDNA, one strand shown
# T1 sequence: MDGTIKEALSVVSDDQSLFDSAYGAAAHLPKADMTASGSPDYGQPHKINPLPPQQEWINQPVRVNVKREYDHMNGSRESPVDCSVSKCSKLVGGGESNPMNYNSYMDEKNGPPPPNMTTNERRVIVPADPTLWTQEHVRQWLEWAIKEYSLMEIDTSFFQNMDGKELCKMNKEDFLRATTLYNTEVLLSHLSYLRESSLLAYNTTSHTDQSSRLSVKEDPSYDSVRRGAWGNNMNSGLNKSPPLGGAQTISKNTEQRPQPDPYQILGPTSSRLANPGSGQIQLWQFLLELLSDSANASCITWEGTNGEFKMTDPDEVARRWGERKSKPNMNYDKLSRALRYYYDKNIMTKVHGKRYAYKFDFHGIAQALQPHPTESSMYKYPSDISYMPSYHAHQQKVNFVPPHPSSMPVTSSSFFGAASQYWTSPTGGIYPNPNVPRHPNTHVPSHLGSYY
# How it was run: (§1)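 In yeast, human transcription factors were expressed with a GST fusion, then pulled down on glutathione beads and given DNA barcodes. Pooled with a tag-only sample, they were exposed to 200 nmole of a 16-mer random double-stranded DNA library (Tris/NaCl/DTT/glycerol buffer, room temperature, 30 min), washed, crosslinked with 0.1% formaldehyde, proximity-ligated using BsaI/T4 ligase for 1 h at 37 °C, PCR-amplified and read on an Illumina NextSeq500. Each hexamer's frequency of reads for a factor, divided by the matching frequency for the tag-only sample, gives the binding signal.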
# [2] = biological target: T2, ELK1 (Homo sapiens, UniProt P19419 1-428); conditions: protein: recombinant; tags: N-terminal GST; dsDNA, one strand shown
# T2 sequence: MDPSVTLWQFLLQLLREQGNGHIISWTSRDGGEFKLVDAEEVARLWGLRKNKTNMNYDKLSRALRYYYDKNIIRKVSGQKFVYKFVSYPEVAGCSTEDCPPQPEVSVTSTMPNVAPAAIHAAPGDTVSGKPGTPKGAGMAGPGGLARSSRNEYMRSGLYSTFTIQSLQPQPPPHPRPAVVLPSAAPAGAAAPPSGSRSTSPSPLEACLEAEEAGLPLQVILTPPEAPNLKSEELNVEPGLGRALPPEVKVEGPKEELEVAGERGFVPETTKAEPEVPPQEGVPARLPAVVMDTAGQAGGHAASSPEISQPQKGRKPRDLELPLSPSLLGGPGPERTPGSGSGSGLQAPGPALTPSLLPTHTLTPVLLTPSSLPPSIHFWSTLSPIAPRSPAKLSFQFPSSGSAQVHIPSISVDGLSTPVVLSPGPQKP
# How it was run: as §1
# [3] = biological target: T3, GABPA (Homo sapiens, UniProt Q06546 1-454); conditions: protein: recombinant; tags: N-terminal GST; dsDNA, one strand shown
# T3 sequence: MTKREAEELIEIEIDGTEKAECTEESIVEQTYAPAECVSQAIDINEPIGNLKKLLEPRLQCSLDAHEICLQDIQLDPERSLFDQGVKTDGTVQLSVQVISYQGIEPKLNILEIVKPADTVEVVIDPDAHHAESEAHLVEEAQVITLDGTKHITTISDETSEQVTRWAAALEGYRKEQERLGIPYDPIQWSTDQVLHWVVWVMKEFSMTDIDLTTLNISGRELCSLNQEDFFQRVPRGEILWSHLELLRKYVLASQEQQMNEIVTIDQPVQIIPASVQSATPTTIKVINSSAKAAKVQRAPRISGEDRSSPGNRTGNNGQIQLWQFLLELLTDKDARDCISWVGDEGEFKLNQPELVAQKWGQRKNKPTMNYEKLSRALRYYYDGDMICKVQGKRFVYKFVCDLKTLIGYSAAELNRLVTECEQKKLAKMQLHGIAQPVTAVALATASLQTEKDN
# How it was run: as §1
# [4] = biological target: T4, ERG (Homo sapiens, UniProt P11308 1-479); conditions: protein: recombinant; tags: N-terminal GST; dsDNA, one strand shown
# T4 sequence: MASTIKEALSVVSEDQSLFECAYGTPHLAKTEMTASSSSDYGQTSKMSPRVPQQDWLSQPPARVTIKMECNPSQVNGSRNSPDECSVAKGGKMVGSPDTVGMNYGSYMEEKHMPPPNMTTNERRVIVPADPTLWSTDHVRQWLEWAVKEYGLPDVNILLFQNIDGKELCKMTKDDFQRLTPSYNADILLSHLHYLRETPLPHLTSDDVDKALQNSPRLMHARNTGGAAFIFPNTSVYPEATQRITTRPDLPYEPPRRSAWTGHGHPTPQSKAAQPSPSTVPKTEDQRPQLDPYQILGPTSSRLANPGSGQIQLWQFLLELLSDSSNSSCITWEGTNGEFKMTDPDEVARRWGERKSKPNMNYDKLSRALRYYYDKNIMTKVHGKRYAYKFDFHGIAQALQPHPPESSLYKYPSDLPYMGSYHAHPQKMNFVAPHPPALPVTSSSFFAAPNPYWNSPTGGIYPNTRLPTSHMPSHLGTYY
# How it was run: as §1
# [5] = biological target: ELF1 (Homo sapiens, UniProt P32519 1-619); conditions: protein: recombinant; tags: N-terminal GST; dsDNA, one strand shown
# How it was run: as §1
# [6] = biological target: T5, EHF (Homo sapiens, UniProt Q9NZC4 1-300); conditions: protein: recombinant; tags: N-terminal GST; dsDNA, one strand shown
# T5 sequence: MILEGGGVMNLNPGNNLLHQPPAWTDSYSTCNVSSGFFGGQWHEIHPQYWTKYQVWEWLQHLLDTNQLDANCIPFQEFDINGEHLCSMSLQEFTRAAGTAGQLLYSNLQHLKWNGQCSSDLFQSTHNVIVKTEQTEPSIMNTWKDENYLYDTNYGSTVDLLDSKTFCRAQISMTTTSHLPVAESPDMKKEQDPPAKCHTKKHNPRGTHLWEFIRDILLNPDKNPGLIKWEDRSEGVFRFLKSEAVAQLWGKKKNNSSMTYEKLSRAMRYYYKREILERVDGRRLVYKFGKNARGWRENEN
# How it was run: as §1
# [7] = biological target: SPI1 (Homo sapiens, UniProt P17947 1-270); conditions: protein: recombinant; tags: N-terminal GST; dsDNA, one strand shown
# How it was run: as §1
# [8] = biological target: SPIB (Homo sapiens, UniProt Q01892 1-262); conditions: protein: recombinant; tags: N-terminal GST; dsDNA, one strand shown
# How it was run: as §1
# [9] = biological target: T6, ELK3 (Homo sapiens, UniProt P41970 1-407); conditions: protein: recombinant; tags: N-terminal GST; dsDNA, one strand shown
# T6 sequence: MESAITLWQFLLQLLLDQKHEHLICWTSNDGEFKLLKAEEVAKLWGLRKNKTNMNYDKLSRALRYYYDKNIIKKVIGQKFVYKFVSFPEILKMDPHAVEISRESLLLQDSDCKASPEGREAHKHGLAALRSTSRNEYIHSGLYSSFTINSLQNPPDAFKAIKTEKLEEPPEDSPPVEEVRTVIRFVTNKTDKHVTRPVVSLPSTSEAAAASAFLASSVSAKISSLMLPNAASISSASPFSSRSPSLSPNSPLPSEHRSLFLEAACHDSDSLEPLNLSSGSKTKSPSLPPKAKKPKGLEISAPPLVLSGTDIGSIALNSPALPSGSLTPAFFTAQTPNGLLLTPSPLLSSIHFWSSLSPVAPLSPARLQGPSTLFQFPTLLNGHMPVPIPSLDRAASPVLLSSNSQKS
# How it was run: as §1
# [10] = biological target: T7, FEV (Homo sapiens, UniProt Q99581 1-238); conditions: protein: recombinant; tags: N-terminal GST; dsDNA, one strand shown
# T7 sequence: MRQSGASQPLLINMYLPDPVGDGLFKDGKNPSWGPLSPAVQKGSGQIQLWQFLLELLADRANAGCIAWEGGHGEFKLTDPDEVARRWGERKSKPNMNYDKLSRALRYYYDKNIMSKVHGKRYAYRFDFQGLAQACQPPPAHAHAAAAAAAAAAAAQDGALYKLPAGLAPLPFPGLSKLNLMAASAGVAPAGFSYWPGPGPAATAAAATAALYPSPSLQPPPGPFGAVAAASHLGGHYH
# How it was run: as §1
# [11] = biological target: ETV5 (Homo sapiens, UniProt P41161 1-510); conditions: protein: recombinant; tags: N-terminal GST; dsDNA, one strand shown
# How it was run: as §1
# [12] = biological target: HSF1 (Homo sapiens, UniProt Q00613 1-529); conditions: protein: recombinant; tags: N-terminal GST; chain copies: 3; dsDNA, one strand shown
# How it was run: as §1
# [13] = biological target: T8, SPIC (Homo sapiens, UniProt Q8N5J4 1-248); conditions: protein: recombinant; tags: N-terminal GST; dsDNA, one strand shown
# T8 sequence: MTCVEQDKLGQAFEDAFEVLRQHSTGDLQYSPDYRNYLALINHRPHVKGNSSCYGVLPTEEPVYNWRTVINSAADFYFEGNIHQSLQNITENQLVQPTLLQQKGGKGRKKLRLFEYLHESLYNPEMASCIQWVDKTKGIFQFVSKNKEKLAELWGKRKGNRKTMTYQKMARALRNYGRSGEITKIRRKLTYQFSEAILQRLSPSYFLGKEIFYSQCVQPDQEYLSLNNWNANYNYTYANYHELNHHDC
# How it was run: as §1
# [14] = biological target: ELF4 (Homo sapiens, UniProt Q99607 1-663); conditions: protein: recombinant; tags: N-terminal GST; dsDNA, one strand shown
# How it was run: as §1
# [15] = biological target: T9, ELK4 (Homo sapiens, UniProt P28324-2 1-405); conditions: protein: recombinant; tags: N-terminal GST; dsDNA, one strand shown
# T9 sequence: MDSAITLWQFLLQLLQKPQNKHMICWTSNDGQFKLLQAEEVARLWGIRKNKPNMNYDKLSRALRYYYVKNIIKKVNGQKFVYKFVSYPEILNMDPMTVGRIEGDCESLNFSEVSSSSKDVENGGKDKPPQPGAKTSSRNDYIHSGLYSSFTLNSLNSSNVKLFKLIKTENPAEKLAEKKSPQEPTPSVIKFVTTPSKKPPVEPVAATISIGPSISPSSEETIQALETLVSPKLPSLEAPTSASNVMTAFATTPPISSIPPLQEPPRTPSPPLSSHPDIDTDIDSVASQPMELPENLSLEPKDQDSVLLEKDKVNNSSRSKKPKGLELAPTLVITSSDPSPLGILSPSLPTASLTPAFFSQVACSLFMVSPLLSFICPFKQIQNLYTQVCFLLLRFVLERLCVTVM
# How it was run: as §1
# [16] = biological target: T10, ETV2 (Homo sapiens, UniProt O00321 1-342); conditions: protein: recombinant; tags: N-terminal GST; dsDNA, one strand shown
# T10 sequence: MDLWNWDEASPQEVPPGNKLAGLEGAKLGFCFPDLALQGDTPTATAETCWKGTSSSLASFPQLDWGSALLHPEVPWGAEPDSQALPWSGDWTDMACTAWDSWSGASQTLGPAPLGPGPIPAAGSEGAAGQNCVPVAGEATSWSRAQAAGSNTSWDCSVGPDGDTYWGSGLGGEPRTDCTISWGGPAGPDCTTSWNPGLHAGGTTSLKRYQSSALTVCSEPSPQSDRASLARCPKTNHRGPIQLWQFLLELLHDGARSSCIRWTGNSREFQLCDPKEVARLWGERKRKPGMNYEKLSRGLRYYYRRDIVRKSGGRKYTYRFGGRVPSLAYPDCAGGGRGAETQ
# How it was run: as §1
# [17] = biological target: T11, ELF3 (Homo sapiens, UniProt P78545 1-371); conditions: protein: recombinant; tags: N-terminal GST; dsDNA, one strand shown
# T11 sequence: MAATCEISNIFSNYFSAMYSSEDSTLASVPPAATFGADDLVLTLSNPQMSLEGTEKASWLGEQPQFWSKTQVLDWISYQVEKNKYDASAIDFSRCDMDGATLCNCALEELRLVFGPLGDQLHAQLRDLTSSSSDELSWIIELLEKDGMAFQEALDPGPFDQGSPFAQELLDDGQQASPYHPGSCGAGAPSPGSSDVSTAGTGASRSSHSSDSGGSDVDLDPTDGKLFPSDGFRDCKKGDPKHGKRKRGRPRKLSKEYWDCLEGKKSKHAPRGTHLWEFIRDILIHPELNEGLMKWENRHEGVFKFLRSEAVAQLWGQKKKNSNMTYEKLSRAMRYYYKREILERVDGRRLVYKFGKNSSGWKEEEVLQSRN
# How it was run: as §1
# [18] = biological target: ETV1 (Homo sapiens, UniProt P50549 1-477); conditions: protein: recombinant; tags: N-terminal GST; dsDNA, one strand shown
# How it was run: as §1
# ELF1, sequence (P32519 whole entry): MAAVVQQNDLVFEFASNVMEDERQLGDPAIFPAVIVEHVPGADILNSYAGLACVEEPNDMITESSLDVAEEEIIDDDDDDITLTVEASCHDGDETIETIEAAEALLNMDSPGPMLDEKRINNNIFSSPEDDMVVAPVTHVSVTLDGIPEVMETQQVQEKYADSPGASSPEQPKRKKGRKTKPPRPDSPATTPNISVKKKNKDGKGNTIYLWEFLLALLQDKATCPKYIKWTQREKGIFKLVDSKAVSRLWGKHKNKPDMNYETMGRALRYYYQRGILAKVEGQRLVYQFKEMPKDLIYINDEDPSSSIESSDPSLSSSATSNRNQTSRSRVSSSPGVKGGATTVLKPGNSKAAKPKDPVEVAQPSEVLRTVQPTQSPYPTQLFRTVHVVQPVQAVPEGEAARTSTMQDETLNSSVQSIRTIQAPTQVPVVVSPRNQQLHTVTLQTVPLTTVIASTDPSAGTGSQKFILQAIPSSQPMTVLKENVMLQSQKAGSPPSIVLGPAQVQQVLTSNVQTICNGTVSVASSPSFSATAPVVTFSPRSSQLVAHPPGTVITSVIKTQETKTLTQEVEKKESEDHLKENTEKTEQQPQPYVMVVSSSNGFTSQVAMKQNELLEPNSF
# HSF1, sequence (Q00613 whole entry): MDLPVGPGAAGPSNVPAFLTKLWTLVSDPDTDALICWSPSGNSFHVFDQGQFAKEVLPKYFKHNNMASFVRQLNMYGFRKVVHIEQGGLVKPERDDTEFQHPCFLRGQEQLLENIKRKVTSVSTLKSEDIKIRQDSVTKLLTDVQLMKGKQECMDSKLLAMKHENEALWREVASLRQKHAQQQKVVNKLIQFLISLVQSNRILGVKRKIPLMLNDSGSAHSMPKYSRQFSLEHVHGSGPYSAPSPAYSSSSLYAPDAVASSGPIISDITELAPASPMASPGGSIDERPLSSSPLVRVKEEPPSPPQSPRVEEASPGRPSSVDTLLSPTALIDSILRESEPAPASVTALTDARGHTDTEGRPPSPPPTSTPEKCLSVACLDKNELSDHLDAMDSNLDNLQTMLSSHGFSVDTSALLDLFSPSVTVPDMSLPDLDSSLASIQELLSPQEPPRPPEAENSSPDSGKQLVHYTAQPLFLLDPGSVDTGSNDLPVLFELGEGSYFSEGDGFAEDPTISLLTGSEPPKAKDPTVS
# ETV1, sequence (P50549 whole entry): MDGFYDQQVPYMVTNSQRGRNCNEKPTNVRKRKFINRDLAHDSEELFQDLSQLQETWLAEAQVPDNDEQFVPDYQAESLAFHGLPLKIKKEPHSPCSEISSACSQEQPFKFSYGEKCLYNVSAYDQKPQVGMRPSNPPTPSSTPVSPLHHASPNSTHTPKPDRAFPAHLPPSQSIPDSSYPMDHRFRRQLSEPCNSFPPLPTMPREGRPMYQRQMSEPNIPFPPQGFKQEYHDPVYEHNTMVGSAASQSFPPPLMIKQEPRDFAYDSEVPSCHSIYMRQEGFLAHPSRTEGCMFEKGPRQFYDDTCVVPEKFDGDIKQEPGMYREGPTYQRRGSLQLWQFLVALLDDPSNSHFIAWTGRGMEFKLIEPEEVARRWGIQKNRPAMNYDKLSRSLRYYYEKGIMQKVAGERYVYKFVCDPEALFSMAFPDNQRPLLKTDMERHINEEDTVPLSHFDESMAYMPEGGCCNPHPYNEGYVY
# ETV5, sequence (P41161 whole entry): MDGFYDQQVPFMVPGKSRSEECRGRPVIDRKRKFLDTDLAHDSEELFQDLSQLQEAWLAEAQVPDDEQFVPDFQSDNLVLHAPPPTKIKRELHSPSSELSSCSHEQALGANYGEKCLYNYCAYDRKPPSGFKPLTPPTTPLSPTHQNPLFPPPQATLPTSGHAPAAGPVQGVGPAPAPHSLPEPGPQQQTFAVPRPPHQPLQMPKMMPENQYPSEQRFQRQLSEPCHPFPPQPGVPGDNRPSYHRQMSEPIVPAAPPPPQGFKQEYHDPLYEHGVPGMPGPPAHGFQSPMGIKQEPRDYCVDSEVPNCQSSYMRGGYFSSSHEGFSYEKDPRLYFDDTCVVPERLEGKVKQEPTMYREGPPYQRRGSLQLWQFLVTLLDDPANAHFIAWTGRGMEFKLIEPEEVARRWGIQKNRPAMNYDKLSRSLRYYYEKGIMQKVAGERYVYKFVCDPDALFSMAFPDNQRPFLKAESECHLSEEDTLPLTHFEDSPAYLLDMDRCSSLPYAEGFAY
# SPIB, sequence (Q01892 whole entry): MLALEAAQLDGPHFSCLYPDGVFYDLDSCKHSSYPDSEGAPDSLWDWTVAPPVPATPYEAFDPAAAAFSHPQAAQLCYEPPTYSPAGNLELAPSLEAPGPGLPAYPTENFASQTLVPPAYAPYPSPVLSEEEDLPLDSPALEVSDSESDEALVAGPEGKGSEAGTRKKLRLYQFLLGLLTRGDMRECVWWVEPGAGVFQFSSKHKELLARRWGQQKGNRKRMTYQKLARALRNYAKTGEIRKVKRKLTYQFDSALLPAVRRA
# ELF4, sequence (Q99607 whole entry): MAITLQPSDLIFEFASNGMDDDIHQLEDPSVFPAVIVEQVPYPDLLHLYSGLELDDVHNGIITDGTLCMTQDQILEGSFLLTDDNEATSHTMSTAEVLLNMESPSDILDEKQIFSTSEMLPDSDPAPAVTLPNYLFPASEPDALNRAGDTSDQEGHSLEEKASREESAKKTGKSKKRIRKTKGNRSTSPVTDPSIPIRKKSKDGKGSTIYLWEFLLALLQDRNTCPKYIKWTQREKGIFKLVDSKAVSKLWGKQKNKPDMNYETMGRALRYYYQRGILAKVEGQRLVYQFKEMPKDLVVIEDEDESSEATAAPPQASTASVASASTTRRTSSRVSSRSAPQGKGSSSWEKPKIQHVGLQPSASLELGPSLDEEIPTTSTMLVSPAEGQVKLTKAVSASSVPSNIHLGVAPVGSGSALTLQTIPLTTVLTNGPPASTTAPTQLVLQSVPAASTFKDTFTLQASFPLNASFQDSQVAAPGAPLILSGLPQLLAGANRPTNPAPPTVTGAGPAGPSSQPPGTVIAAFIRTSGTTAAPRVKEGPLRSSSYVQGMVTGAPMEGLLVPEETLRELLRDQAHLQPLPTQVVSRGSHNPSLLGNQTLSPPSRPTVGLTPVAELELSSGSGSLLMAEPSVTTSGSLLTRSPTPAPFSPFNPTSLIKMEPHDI
sequence,measurement,setting,value
CTGCCA,binding signal,[1],"1.18 fold enrichment (6-mer frequency, TF over GST control)"
same,binding signal,[2],"1.17 fold enrichment (6-mer frequency, TF over GST control)"
same,binding signal,[3],"1.24 fold enrichment (6-mer frequency, TF over GST control)"
same,binding signal,[4],"1.23 fold enrichment (6-mer frequency, TF over GST control)"
same,binding signal,[5],"1.23 fold enrichment (6-mer frequency, TF over GST control)"
same,binding signal,[6],"1.18 fold enrichment (6-mer frequency, TF over GST control)"
same,binding signal,[7],"1.24 fold enrichment (6-mer frequency, TF over GST control)"
same,binding signal,[8],"1.28 fold enrichment (6-mer frequency, TF over GST control)"
same,binding signal,[9],"1.08 fold enrichment (6-mer frequency, TF over GST control)"
same,binding signal,[10],"1.24 fold enrichment (6-mer frequency, TF over GST control)"
same,binding signal,[11],"1.15 fold enrichment (6-mer frequency, TF over GST control)"
same,binding signal,[12],"1 fold enrichment (6-mer frequency, TF over GST control)"
same,binding signal,[13],"1.18 fold enrichment (6-mer frequency, TF over GST control)"
same,binding signal,[14],"1.25 fold enrichment (6-mer frequency, TF over GST control)"
same,binding signal,[15],"1.33 fold enrichment (6-mer frequency, TF over GST control)"
same,binding signal,[16],"1.03 fold enrichment (6-mer frequency, TF over GST control)"
same,binding signal,[17],"1.22 fold enrichment (6-mer frequency, TF over GST control)"
same,binding signal,[18],"1.17 fold enrichment (6-mer frequency, TF over GST control)"
